aSyn 5UTR act: Activators working through SNCA 5'UTR binding (MLPCN); alpha-synuclein 5'UTR reporter, activators screen; activity score, % (tested at 7.5 µM), hits read low; 300,000 compounds, 7.1% hits; in the data active = activity score below about -60%
Of the large screens only hits and unclear results are named; the others gave an inactive call. Only a sample is shown.

O=C1CCCc2c1[nH]c1ccc(Cl)cc21	none
COc1ccc(C(=O)/C=C/c2ccccc2F)c(OC(=O)c2ccc([N+](=O)[O-])cc2)c1	aSyn 5UTR act -228.0
CCC(C)N(CC(=O)Nc1cccc(C)c1C)C(=O)CCl (stereo not given)	aSyn 5UTR act -88.3
O=C(Nc1ccc(Cl)cn1)c1ccc(COc2ccccc2Br)o1	aSyn 5UTR act -117
Cc1cccc(-c2cc3nc4c(c(N5CCOCC5)n3n2)CCCC4)c1	aSyn 5UTR act -114
O=[N+]([O-])c1cccnc1Oc1ccc(C2SCCS2)cc1	aSyn 5UTR act -106
Cc1ccc(-c2ccc(SCC(=O)N3CCN(c4ccccc4)CC3)nn2)cc1	aSyn 5UTR act -91
Cc1ccc(Nc2nc(=O)c3cccnc3s2)cc1	aSyn 5UTR act -228
Cc1ccc(Nc2nc(COC(=O)COc3ccc(C=O)cc3)cs2)cc1	aSyn 5UTR act -107.4
O=C(NCCc1ccccc1)c1cccc([N+](=O)[O-])c1	aSyn 5UTR act -77.2
Cc1cc(Br)ccc1OCc1nc(-c2cccnc2)no1	aSyn 5UTR act -114
Cc1ccc(C(=O)N/C(=C\c2ccccc2)C(=O)OCc2ccccc2)cc1	aSyn 5UTR act -122
COc1ccc(-c2cc(C(=O)N3CCCc4ccccc43)no2)cc1	aSyn 5UTR act -107
CCCn1cnc2cc(NC(=O)c3cccs3)ccc21	aSyn 5UTR act -112.6
N#C/C(=C(/O)c1ccco1)c1nc2ccccc2s1	aSyn 5UTR act -128
C=CCN(c1ccc(C(=O)NCCc2ccccc2)cc1)S(C)(=O)=O	aSyn 5UTR act -109
C[C@@H]1CN(C(=O)c2cc(COc3cccc(C(F)(F)F)c3)on2)C[C@H](C)O1	aSyn 5UTR act -138.0
CCC/C(=N/NC(=O)c1ccc2c(c1)OCO2)c1cccs1	aSyn 5UTR act -69
O=C(CCNC(=O)c1ccccc1Cl)Nc1nc2ccccc2s1	aSyn 5UTR act -83
CC(=O)Nc1nc(COc2ccc3ccccc3c2)cs1	aSyn 5UTR act -148
Cc1ccc(/C=C/c2nc3ccccc3c(=O)[nH]2)cc1	none
CCOC(=O)c1c(N/N=C/c2ccncc2)n[nH]c1C	aSyn 5UTR act -81
S=c1[nH]nc(-c2ccncc2)n1/N=C/C(Cl)=C\c1ccccc1	aSyn 5UTR act -220.7
COc1cccc(/C=N/NC(=O)c2c(-c3ccccc3)noc2C)c1O	none
Cc1ccnc(NC(=O)CCC2CCCCC2)c1	aSyn 5UTR act -193
Cc1ccc2nc(-c3ccc(NC(=O)COCC(=O)O)cc3)sc2c1	aSyn 5UTR act -96
CCC(=O)Nc1ccc2c(c1)ncn2-c1ccc(C)cc1	aSyn 5UTR act -77.0
O=[N+]([O-])c1cc(/C=N/O)ccc1Oc1ccccc1Cl	aSyn 5UTR act -65
CCCOc1ccc(-c2nc(N3CCN(C)CC3)c3ccccc3n2)cc1	aSyn 5UTR act -135
COc1ccc(NC(=S)Nc2cc(C)[nH]n2)cc1Cl	aSyn 5UTR act -125
Cn1ccsc1=NC(=O)c1ccc(Cl)c([N+](=O)[O-])c1	aSyn 5UTR act -117
Cc1cc(=O)oc2cc(OCc3cc4c(cc3Cl)OCO4)ccc12	aSyn 5UTR act -66
O=C(Nc1cc2c(cc1Br)OCCCO2)c1ccccc1	aSyn 5UTR act -104.4
C=CCn1c(SCc2csc(-c3ccc(Cl)cc3)n2)nnc1-c1ccccc1OC	aSyn 5UTR act -64
CC(=O)c1cccc(NC(=O)c2cnn(-c3ccccc3)c2C)c1	aSyn 5UTR act -181
CCOC(=O)C(C)On1c(-c2ccc(Cl)cc2)nc2ccc([N+](=O)[O-])cc21 (stereo not given)	aSyn 5UTR act -176
Fc1ccccc1CSc1nnc(-c2cccnc2)o1	aSyn 5UTR act -69
Cc1cc2ccccc2n1CCNC(=O)c1cccs1	aSyn 5UTR act -121.3
COC(=O)C1C(=O)c2c([nH]c(C(=O)OC3CCCC3C)c2C)CC1C (stereo not given)	aSyn 5UTR act -168
CC(=O)Oc1ccc(-c2cc3ccccc3oc2=O)cc1	aSyn 5UTR act -135
Cn1c(-c2ccc(CN3CCCCC3)o2)nc2ccccc21	aSyn 5UTR act -89
O=C(CCl)c1ccc2c(c1)CCN2C(=O)C1CC1	aSyn 5UTR act -94
Cc1cccc(CCNc2nc3ccc(C)cc3n3cnnc23)c1	aSyn 5UTR act -156
Cc1cc(C)c(C(=O)CN2C(=O)NC3(CCCCC3)C2=O)cc1C	aSyn 5UTR act -73
CCOC(=O)c1c(C)oc2c1c(C(c1ccccc1)N1CCOCC1)c(O)c1ccccc12 (stereo not given)	aSyn 5UTR act -205.4
COc1ccccc1Oc1ccc(NC(=O)c2ccccc2)cc1	aSyn 5UTR act -91
O=[N+]([O-])c1cccc(-c2nnn(C34CC5CC(CC(C5)C3)C4)n2)c1	aSyn 5UTR act -82
Cc1ccc(-c2cc(-c3c(C)nn(C)c(=O)c3N)[nH]n2)cc1	aSyn 5UTR act -110
COc1ccc(/C=C/c2nc3ccccc3n2Cc2ccc(OC)c(OC)c2)cc1	aSyn 5UTR act -191
CCn1ncc(/C=C/C(=O)c2ccccc2)c1C	aSyn 5UTR act -70
CC1(c2ccccc2)CC(c2ccccc2)=Nc2ccccc2N1 (stereo not given)	aSyn 5UTR act -104.1
N#Cc1ccc(-c2cccnc2)nc1SCC(=O)Nc1sc2c(c1C#N)CCC2	aSyn 5UTR act -87.8
CCOC(=O)C1CCN(C(=O)CN2C(=O)COc3ccc(C(C)(C)C)cc32)CC1	aSyn 5UTR act -111.2
Fc1ccc(COc2cccc3cccnc23)cc1	aSyn 5UTR act -141
CCNC(=O)CCCOc1ccc(Cl)cc1Cl	aSyn 5UTR act -82
Cn1nnc2cc(C(=O)Nc3ccccc3F)ccc21	aSyn 5UTR act -111
CC(=O)Nc1nc2ccc(-c3nc4ccccc4o3)cc2s1	aSyn 5UTR act -107.6
O=C(CSc1ccc(C(F)(F)F)cc1[N+](=O)[O-])Nc1ccccc1	aSyn 5UTR act -75
O=C(N/N=C/c1ccc2c(c1)OCO2)c1cccs1	aSyn 5UTR act -134.6
O=C(Nc1ccc(Br)cc1)c1cnccn1	aSyn 5UTR act -94
COc1ccccc1C(=O)O/N=C(\N)c1ccccc1Cl	aSyn 5UTR act -139
Cn1c(NC(=O)c2cccnc2)nc2ccccc21	aSyn 5UTR act -101
O=C(Nc1cccc(Cl)c1)c1cnn2cccnc12	aSyn 5UTR act -202.0
CCN(CC)S(=O)(=O)c1ccc(N/N=C(\C)c2ccc(OC)cc2O)nc1	none
Cc1cccc(NC(=S)NNC(=O)c2csc(C(C)C)c2)c1	aSyn 5UTR act -211
CCc1cc2c(=O)n(C(C)C(=O)OC3CCCCC3)cnc2s1 (stereo not given)	aSyn 5UTR act -137
COC(=O)c1oc2ccc(OC)cc2c1N	aSyn 5UTR act -76
N#Cc1c(N2CCCC2)nc(N)c2c(N)nc(N3CCCC3)cc12	aSyn 5UTR act -173
CN(C)CCN(C(=O)c1ccc(N2C(=O)CCC2=O)cc1)c1nc2cc3c(cc2s1)OCCO3	aSyn 5UTR act -75.2
CCc1cc2c(=O)c(-c3nc(C)cs3)coc2cc1O	aSyn 5UTR act -145
O=c1ccc2ccc(OCc3ccccc3)cc2o1	aSyn 5UTR act -80
Cc1ccc(-c2nnc(SCC(C)C)n2C)cc1	aSyn 5UTR act -146.0
CCC1=Nc2cc(C(=O)NCc3ccco3)ccc2Sc2ccc(C)cc21	none
c1ccc(OCCSc2nnnn2-c2ccccc2)cc1	aSyn 5UTR act -86
C=CCNc1nnc(Sc2ncccc2[N+](=O)[O-])s1	aSyn 5UTR act -115
COc1cccc(C(=O)/C=C/c2ccc(OCC#N)c(OC)c2)c1	aSyn 5UTR act -121.2
Nc1ccc(C(=O)Nc2ccc(NC(=O)c3ccco3)c(O)c2)cc1	aSyn 5UTR act -82
CCOc1ccc(OCc2ccc(C(=O)NC(C)(C)C)o2)cc1	aSyn 5UTR act -70
CC(=O)N(C)c1nc(-c2ccc(Cl)cc2)cs1	aSyn 5UTR act -116
O=c1[nH]c(=O)n([C@H]2C[C@H](O)[C@@H](CO)O2)cc1F	none
